Structures are written as SMILES. Out of some 360,000 compounds screened, about 2,600 (0.72%) were called active. This excerpt belongs to a sample that is enriched for actives. Values without a mark were called inactive.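 The calls were made as follows: active = inhibition of the luminescence signal of 40% or more relative to plate controls, in a single-dose primary screen at 18.75 µM; inactive = the rest.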

This test in a line: HIF-2a reporter inhibitors, primary screen, luminescence, 786-0 RCC cells (AID 624352). The conditions noted are these: 786-0 RCC cells HIF-2a reporter, luciferase luminescence, overnight; at 18.8 µM; hits give high values.
In general, inhibition refers to the change of the read-out against control, counted positive when it falls. For `CCOc1ccc(CN2CCN(Cc3ccc4cc(F)ccc4n3)CC2CCO)cc1` (configuration not stated), the inhibition is 12.7%. Take `NC(c1csc(NC(=O)Nc2ccccc2Oc2ccccc2)n1)c1ccccc1Cl` (configuration not stated): the inhibition was 24.3%. With `Cc1ccc(NC(=O)N2CCC(C(=O)NCc3ccc(F)cc3)CC2)cc1`, the inhibition is 11.1%. Consider `CCOc1cc(C(=O)O)ccc1OCCOc1ccccc1`, for which the inhibition was 15.8%.

Take `O=S1(=O)CCC(NC(=S)SCc2ccccc2Br)C1` (configuration not stated): the inhibition was 37.1%. Consider `CO/N=C/CC(=O)c1ccc(OC)cc1`, for which the inhibition was -11.6%.

As to `O=C(CCCN1C(=O)/C(=C/c2ccco2)SC1=S)Nc1ccccc1`, the inhibition was 45.3% (active).

`Cc1ccc(SCCC(=O)NC(C(C)C)C(C)C)cc1`: the inhibition was 23.2%. `CC[C@]1(c2ccccc2OC)C(=O)N(C(=O)OC)N1C(=O)OC`: the inhibition was 18.5%. With `Cc1cc(C(=O)N2CCCC2(C)C(=O)O)c(C)o1` (configuration not stated) the figure was -4.82%. `CC(=O)Nc1ccc(NC(=O)CC2CCCC2)cc1`: the inhibition is -38.5%. The figure for `CN(Cc1cccs1)C(=O)CN1C(=O)c2ccccc2S1(=O)=O` is -66.1%; for `CC(C)OCCCNC(=S)N1CCC(C(=O)c2ccc3c(c2)OCCO3)CC1` it is -5.91%; for `Cc1cccc(C(=O)Nc2ccc(CC(=O)O)cc2)c1` it is 60.9% (active). Consider `CCOc1ccc(OCC(=O)Nc2c3c(nn2C(C)(C)C)CS(=O)(=O)C3)cc1`, for which the inhibition was -1.94%.

Consider `Cc1cc(CNC(=O)C2CCC(=O)N(CCc3ccc(Cl)cc3)C2)no1` (configuration not stated), for which the inhibition was -9.67%. As for `O=C(/C=C/c1ccc([N+](=O)[O-])o1)NNC(=O)c1ccc(F)cc1`, the inhibition is 30.1%. On to `O=C1CCC(CCC(=O)N2CCCC(C(=O)c3ccc(Cl)cc3)C2)=NN1` (configuration not stated), for which the inhibition was -12.6%. For `COc1ccc(-c2cc(C(F)(F)F)nc(S(C)(=O)=O)n2)cc1OC`, the inhibition was 94.1% (active). For the compound `COCCNC(=O)c1ccc2c(c1)ncn2-c1ccc(C)c(Cl)c1`, the inhibition was -31.7%. `C=CCN1C(=NC(=O)COc2ccccc2)SC2CS(=O)(=O)CC21` (configuration not stated): the inhibition is 4.93%. Regarding `Nc1cccc(OCCCCCOc2cccc(N)c2)c1`, the inhibition was -55.8%. Take `Cc1ccc(S(=O)(=O)N(C)CC(=O)N2CCc3ccccc32)cc1`: the inhibition is -0.159%. Consider `CCNC(=O)C1(C)CCCN(C(=O)c2ccc3ccccc3n2)C1` (configuration not stated), for which the inhibition was 3.52%.

For the compound `O=C(CCN1C(=O)c2ccccc2C1=O)Nc1ccncc1`, the inhibition is 13.6%. `CC1(C)OC(=O)C2=C(C[C@@H](C3CCCC3)O[C@@H]2c2ccc(Cl)cc2)O1`: the inhibition was 8.87%. Turning to `C=CCNC(=O)C1CC2c3ccccc3C1c1ccccc12` (configuration not stated), the inhibition was 15.4%. For the compound `O=C(c1ccccc1)c1cccn1CC(=O)N1CCN(c2ccc(F)cc2)CC1`, the inhibition is 12.9%. For the compound `c1ccc(-n2cccc2)c(N2CCCCC2)c1`, the inhibition is 13.2%. As to `CC(C)Cn1cnc2c(SCc3ccc(Cl)cc3)nc(N)nc21`, the inhibition was -109%. Turning to `COc1ccc(NC(=O)COC(=O)CNC(=O)C2CCCCC2)cc1`, the inhibition was 12.4%. `COCCNc1ncnc2c1ncn2[C@H]1CN(Cc2ccc(OC)cc2)C[C@@H](CO)O1`: the inhibition was -2.96%. With `NS(=O)(=O)c1ccc(CNC(=O)c2ccc(Cl)cc2[N+](=O)[O-])cc1`, the inhibition is 2.46%.

For the compound `COc1ccc(C2=NO[C@@H]3C(=O)N(Cc4ccccc4)C(=O)[C@H]23)cc1OC`, the inhibition was 16.2%. Regarding `O=[N+]([O-])c1ccc(CN2CC(N3CC=CC3)CS2(=O)=O)cc1` (configuration not stated), the inhibition is 3.7%.

As for `O=C(CN1CCN(C2CCS(=O)(=O)C2)CC1)N1N=C(c2ccc(Cl)cc2)CC1c1ccco1` (configuration not stated), the inhibition is 47.5% (active). For the compound `O=C(CCc1nnc2ccc(NCc3ccco3)nn12)Nc1cc(F)ccc1F`, the inhibition was -0.521%. The figure for `Cc1ccc2nc(-c3ccccc3)c(CC3CCCCC3)n2c1` is -173%; for `O=C(NCCc1cccc(F)c1)C1CC(O)CN1C(=O)Nc1ccccc1` (configuration not stated) it is 17.9%. With `CCCC(C(=O)N1CCOCC1)N1C(=O)C2C3C=CC(C3)C2C1=O` (configuration not stated), the inhibition is 5.26%.

With `Cc1cccc2sc(N(CCCN(C)C)C(=O)CCS(=O)(=O)c3ccccc3)nc12`, the inhibition is 56.1% (active).

In the case of `O=C(C[n+]1ccc2c(c1)nnn2-c1ccccc1)c1ccc(Cl)cc1`, the inhibition is -14.6%. In the case of `CC(C)(C)c1cc(C(=O)N/N=C/c2ccc([N+](=O)[O-])s2)n[nH]1`, the inhibition was 80.5% (active). On to `COc1ccc(/C=C2/SC(=O)N(CCCCCC(=O)Nc3ccccc3C(=O)O)C2=S)cc1`, for which the inhibition was 84.2% (active). Consider `COc1cc(C(=O)OCC(=O)NC(C)CCc2ccccc2)cc(OC)c1OC` (configuration not stated), for which the inhibition is 26.2%. As for `CCn1c(/C=C/c2ccc([N+](=O)[O-])o2)nc2ccccc2c1=O`, the inhibition is 56.6% (active). Take `N#C/C(=C(\O)C(F)(F)F)c1nnc2n1CCCCC2`: the inhibition is 19.1%.

Consider `COc1ccc(CNC(=O)COc2ccccc2C(=O)c2cnn(-c3ccccc3)c2)cc1OC`, for which the inhibition was -184%. Consider `c1c2c(cc3sc(N4CCCCC4)nc13)OCCO2`, for which the inhibition is 70.3% (active). With `CC(C)(O)C1=C[N+](=O)CC=C1`, the inhibition was -0.393%. With `Cc1ccc(OCCCC(=O)Nc2ccc3c(c2)OCCO3)cc1` the figure was 1.79%.

Take `COc1ccccc1CN1CC(C(=O)NCCc2cn[nH]c2)CCC1=O` (configuration not stated): the inhibition is 11.7%. The figure for `COc1ccc(-c2oc3ncn(Cc4ccco4)c(=N)c3c2-c2ccc(OC)cc2)cc1` is 8.92%; for `O=C(CCl)Nc1ccc(Sc2ccc(NC(=O)CCl)cc2)cc1` it is 58.1% (active).

On to `Cc1cc(Nc2cc(N3CCN(C)CC3)nc(Sc3ccc(NC(=O)C4CC4)cc3)n2)n[nH]1`, for which the inhibition is 52.1% (active).

On to `O=[N+]([O-])c1ccc(C=Nc2ccc(Cl)cc2Cl)s1`, for which the inhibition was -3.51%. `CCc1c(N=O)c(-c2ccccc2)n(O)[n+]1[O-]`: the inhibition is -2.82%. Turning to `Cc1cc(C)c2c(NC(=O)C3CC3)nn(C)c2n1`, the inhibition is 0.567%. With `Cc1ccc(NC(=O)CCN2C(=O)c3ccccc3C2=O)cc1C`, the inhibition was -6.43%.

Take `COc1ccc([N+](=O)[O-])cc1N(CC(=O)Nc1ccccc1C(=O)N1CCOCC1)S(C)(=O)=O`: the inhibition was 3.69%. On to `OCCN1CCN(C(=S)c2ccc(-c3ccccc3)cc2)CC1`, for which the inhibition is 88.1% (active). Take `Cc1coc2c(O)cc3c(c12)OC1(N2CCCCC2)C(=O)NCCCC31` (configuration not stated): the inhibition was 56.7% (active).

Turning to `CC(=O)Nc1ccc(NC(=O)[C@@H](NC(=O)c2cccc(C)c2)C(C)C)cc1`, the inhibition is 4.88%.

`Cc1ccc(CS(=O)(=O)CCC(=O)NC2CC2)cc1`: the inhibition was 11.4%. In the case of `CC(C)OCCCNC(=O)CNC(=O)c1cccs1`, the inhibition was -6.91%. Regarding `CCN1CCN(C(=O)C2(NC(=O)Nc3cccc(F)c3)CCCCC2)CC1`, the inhibition was 9.23%. With `CCN1CCN(C(=O)C2CCN(S(=O)(=O)c3cc(Cl)ccc3Cl)CC2)CC1`, the inhibition is 6.56%. Regarding `CCOC(=O)c1c(C)oc(C)c(C(=O)OCC)c1=O`, the inhibition is 0.843%. Regarding `O=C1CCC(=O)N(c2ccccc2)N1`, the inhibition is 9.24%. The figure for `Cc1ccc(-c2nn(C(C)(C)C)c3ncnc(N)c23)cc1` is 71.5% (active). Turning to `O=C(O)CC(SCC(=O)Nc1ccc(Br)cc1)C(=O)O` (configuration not stated), the inhibition was 2.54%. `COc1ccc(S(=O)(=O)N2C[C@H]3CON(C)[C@H]3C[C@H]2c2cccc(Br)c2)cc1`: the inhibition is 6%. With `Cc1cc(O)ccc1-c1cc(C(=O)NCc2cc(C(F)(F)F)cc(C(F)(F)F)c2)[nH]n1`, the inhibition is 15.8%. For `Nc1c(-c2cccc(Cl)c2)cnn1-c1cccc([N+](=O)[O-])c1`, the inhibition was -139%. As to `COc1cccc2c(C)c(C(=O)O)[nH]c12`, the inhibition is 47% (active).

Regarding `CCc1cc(CNC(=O)CC2C(=O)NCCN2Cc2ccccc2C(F)(F)F)on1` (configuration not stated), the inhibition is 7.76%. `C/C(Cc1ccccc1)=N\NC(=O)CNC(=O)c1cccc(Br)c1`: the inhibition is 14%. Consider `O=c1onc(-c2c(F)cccc2F)n1-c1ccccc1Cl`, for which the inhibition is 11.8%. As for `COCCCNC(=O)CNC(=O)c1nn(-c2ccc(OC)cc2)c(=O)c2ccccc12`, the inhibition was 4.73%. Consider `COc1cccc(-c2coc3cc4oc(=O)c(CC(=O)O)c(C)c4cc23)c1`, for which the inhibition was -58%. For the compound `c1ccc(-c2cnc(CN3CCN(c4ccccc4)CC3)o2)cc1`, the inhibition was -16.5%. As for `CCCc1[nH]nc2c1C(c1ccc(Br)s1)C(C#N)=C(N)O2` (configuration not stated), the inhibition is 80.8% (active). For the compound `Cc1ccc(-c2cc(C(=O)N/N=C/C=C/c3ccccc3)n[nH]2)o1`, the inhibition is -1.73%.

Turning to `CC(C)(C)c1ccc(Oc2ccc(N)cc2)cc1`, the inhibition is 94.1% (active). For `CCN(C(=O)CSc1nnnn1-c1ccccc1OC)C1CCS(=O)(=O)C1` (configuration not stated), the inhibition was -1.01%. The figure for `CC[C@@H]1Cc2cc(O)ccc2C2=C1c1ccc(O)cc1C[C@H]2CC` is 45.9% (active). The figure for `COc1ccccc1-c1nc(C(F)(F)F)c(OC)o1` is 4.93%. On to `CCc1ccc(CNC(=O)C2CCCN(c3nc4ccccc4o3)C2)cc1` (configuration not stated), for which the inhibition was 12.9%.

For the compound `COCCn1c(SCC(=O)Nc2ccccc2F)nc2c(c1=O)SCC2`, the inhibition is 1.2%. Regarding `CCN1CCCC1CNC(=O)c1ccc2c(c1)NC(=O)/C(=C\c1ccccc1F)S2` (configuration not stated), the inhibition is -13.2%. `CCOCCc1c(O)nc(SCC(=O)NCc2ccco2)[nH]c1=O`: the inhibition is 11%.

As for `CCC/C(O)=C1\C(=O)CC(C)(C)CC1=Nc1ccccc1OC`, the inhibition was 10%.

These data come from PubChem BioAssay AID624352 (Sanford-Burnham Center for Chemical Genomics, 2012).
